Screens from PubChem BioAssay.
Shown are actives, neighbours in structure and some others; about 19% of the full set was active somewhere.
IL1B secr inh = qHTS for Inhibitors of Inflammasome Signaling: IL-1-beta AlphaLISA Primary Screen; hit rate 4.7% among 360,000; activity change, % at 57.5 µM; THP-1 LPS/ATP IL-1B secretion, AlphaLISA, 16 h; stronger effect = lower value; AID 743279, 2014; in the data active means activity change below about -50%; inconclusive means mostly about -30% to -49%
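Secreted IL-1B measured by AlphaLISA bead assay after 16 h compound exposure of THP-1 cells; compounds (final up to 57.5 uM) added 1 h before LPS (250 ng/mL) and ATP (1.25 mM) stimulation; lower signal means less secretion.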
HT1080 IDH1KD tx = qHTS for induction of synthetic lethality in tumor cells producing 2HG: qHTS for the HT-1080-IDH1KD cell line | HT-1080 IDH1 knockdown viability, ATP luminescence, 48 h | Potency, µM (titrated, usually from 46.1 µM), for inactives: at the top dose activity, negative = toxicity, hits mostly cytotoxic | hit rate 2% among 360,000;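 further: potency means the concentration at half of the fitted maximal effect; 0% = DMSO wells and -100% = cell-free medium wells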
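CellTiter-Glo luminescence after 48 h compound exposure at 37 degrees C of IDH1-knockdown HT-1080 cells in 5% FBS RPMI. %Activity scaled between DMSO wells and cell-free media wells, with curves fitted and assigned curve classes.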
HT1080-NT tox = qHTS for induction of synthetic lethality in tumor cells producing 2HG: qHTS for the HT-1080-NT fibrosarcoma cell line. hit rate 1.6% among 360,000. Potency, µM (top dose mostly 46.1 µM), for the others: top-dose activity, negative = less viability, most hits filed as cytotoxic. HT-1080-NT fibrosarcoma viability, CellTiter-Glo ATP luminescence, 48 h;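 further: NT is the 2HG producing partner of a matched IDH1 knockdown line; potency means the concentration at half of the fitted maximal effect; 0% = DMSO-treated cells and -100% = media-only wells without cells; nearly all actives have a fitted effect of over 55% in size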
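Toxicity toward the 2HG-producing NT line was scored as %Activity, normalised to DMSO and no-cell wells, from CellTiter-Glo luminescence after 48 hours' treatment.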
uPA generation = qHTS for Inhibitors of Cell Surface uPA Generation; cell surface uPA generation assay, qHTS; hit rate 0.31% among 330,000; Potency, µM (highest dose often 38.3 µM), for inactives: at the highest dose activity change, negative = inhibition, hits mostly inhibitors; active means well fitted inhibition curve with a large enough effect; inconclusive means small, poorly fitted or top-dose-only effect; inactive means no such curve, though single readings can be large or run the other way; tested in mouse RAW 264.7 cells; further: potency means the concentration at half of the fitted maximal effect; nearly all actives have a fitted effect of over 55% in size
DT40 TDP1 no CPT = qHTS for Inhibitors of human tyrosyl-DNA phosphodiesterase 1 (TDP1): qHTS in cells in absence of CPT; DT40 Tdp1-/- hTDP1 cells, no CPT, ATP luminescence, 48 h; Potency, µM (highest dose often 46.2 µM), inactives show top-dose activity change, negative = growth inhibition, most hits filed as inhibitors; hit rate 15% among 420,000; AID 686978, 2013; further: potency means the concentration at half of the fitted maximal effect; nearly all actives have a fitted effect of over 55% in size
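Readout: luminescence from CellTiter-Glo after 30 min in the dark at RT. Cells: DT40 Tdp1-/- with stable hTDP1, 400/well. Exposure: compounds alone, ≥48 hr, 37 °C.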
DT40 TDP1 CPT = qHTS for Inhibitors of human tyrosyl-DNA phosphodiesterase 1 (TDP1): qHTS in cells in presence of CPT | chicken DT40 Tdp1-/-;hTDP1 cells + 20 nM CPT, ATP luminescence, 48 h | AID 686979, 2013 | Potency, µM (highest dose often 46.2 µM), for the others: top-dose activity change, negative = growth inhibition, hits mostly inhibitors | hit rate 12% among 420,000; further: potency means the concentration at half of the fitted maximal effect; nearly all actives have a fitted effect of over 55% in size
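Chicken DT40 Tdp1-/- cells complemented with human TDP1, 400 cells/well, exposed to compounds plus 20 nM camptothecin for at least 48 h at 37 C; viability read as ATP content by CellTiter-Glo luminescence.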
* = called active by the depositor. Unless noted, the call rests on the fitted dose curve; in most records, active means well fitted curve in the direction sought with a large enough effect; inconclusive means small, poorly fitted or top-dose-only effect, or another doubt; inactive means no such curve, though single readings can be large; an effect the other way counts as inactive or inconclusive. Unless noted, on the % scale 0 is the no-effect control and ±100 the full control effect.

For Oc1ccc(Nc2nc(-c3ccccc3O)nc3ccccc23)cc1 the results were IL1B secr inh -65*, HT1080 IDH1KD tx -28%, HT1080-NT tox inconclusive, uPA generation -22%, DT40 TDP1 no CPT inconclusive and DT40 TDP1 CPT inconclusive.
CNC(=S)N/N=C1\C(=O)c2cccc3cccc1c23 was read as IL1B secr inh -98*, HT1080 IDH1KD tx inconclusive, HT1080-NT tox inconclusive, uPA generation 1%, DT40 TDP1 no CPT 16µM* and DT40 TDP1 CPT 29µM*.
Screening CCN(CC)C(=O)C1=C(C)N(Cc2ccc(F)cc2)C(=O)C(CC(=O)NCCCCc2ccccc2)C1 (configuration not stated) returned IL1B secr inh -17, HT1080 IDH1KD tx -11%, HT1080-NT tox -15%, DT40 TDP1 no CPT 21µM* and DT40 TDP1 CPT inconclusive.
Screening Cc1cc(-c2ccccc2)nc(N/N=C/c2ccc(O)cc2O)n1 returned IL1B secr inh -89*, HT1080 IDH1KD tx 2.1µM*, HT1080-NT tox inconclusive, uPA generation -14%, DT40 TDP1 no CPT 18µM* and DT40 TDP1 CPT inconclusive.
Screening COc1cccc(-c2cn3c(n2)sc2cc(C(=O)NCCc4ccc(OC)c(OC)c4)ccc23)c1 returned DT40 TDP1 no CPT 2.3µM* and DT40 TDP1 CPT 4.6µM*.
Screening O=C(c1cc(C(F)(F)F)cc(C(F)(F)F)c1)N1CCC2(CCCN(Cc3ccccc3)C2)CC1 returned DT40 TDP1 no CPT -20% and DT40 TDP1 CPT 10%.
Screening CCOc1ccccc1NC(=O)CSc1nc2ccccc2c2nc(CCn3cncc3C)nn12 returned DT40 TDP1 no CPT 23µM* and DT40 TDP1 CPT inconclusive.
For Cc1cc(C)n2c(NC3CCCC3)c(-c3cccnc3)nc2n1 the results were IL1B secr inh 7, HT1080 IDH1KD tx 8%, HT1080-NT tox 7%, DT40 TDP1 no CPT -15% and DT40 TDP1 CPT -8%.
For FC(F)Sc1ccc(NC2=NCCCCC2)cc1 the results were IL1B secr inh -10, HT1080 IDH1KD tx 7%, HT1080-NT tox -6%, uPA generation 3%, DT40 TDP1 no CPT -22% and DT40 TDP1 CPT 2%.
For Cc1cccc(C)c1Nc1cn[nH]c1 the results were IL1B secr inh 12, HT1080 IDH1KD tx 20%, HT1080-NT tox 23%, DT40 TDP1 no CPT -7% and DT40 TDP1 CPT -4%.
COCCn1c(C)cc(C(=O)COc2cccnc2[N+](=O)[O-])c1C was read as IL1B secr inh 26, HT1080 IDH1KD tx 1%, HT1080-NT tox 8%, uPA generation -3%, DT40 TDP1 no CPT -6% and DT40 TDP1 CPT inconclusive.
For CCCC(=O)c1ccc(N2CCN(C(=O)c3ccccc3Br)CC2)c(F)c1 the results were IL1B secr inh -14, HT1080 IDH1KD tx -12%, HT1080-NT tox -21%, uPA generation -6%, DT40 TDP1 no CPT 13µM* and DT40 TDP1 CPT 18µM*.
`CC(C)CN(C(=O)COC(=O)CSc1ccc(Br)cc1)C1CCS(=O)(=O)C1` (configuration not stated) gave IL1B secr inh 4, HT1080 IDH1KD tx 7%, HT1080-NT tox 5%, uPA generation 0%, DT40 TDP1 no CPT 0% and DT40 TDP1 CPT -3%.
